Measurements: PubChem BioAssay (NCATS)
Results filed as inconclusive are left out. Active and inactive are the calls of the source. The call rests on the fitted dose curve; in most records, active means well fitted inhibition curve with a large enough effect; inconclusive means small, poorly fitted or top-dose-only effect; inactive means flat fitted curve, though single readings scatter.

What was measured:
Assay in all cases: qHTS profiling for inhibitors of Plasmodium falciparum proliferation (AID 504749); further: nearly all actives have a fitted effect of over 60% in size
Conditions in all cases: P. falciparum in erythrocytes, SYBR Green DNA, 72 h; series mostly up to 28.7 µM
CP262 = tested on: CP262
Summary of the method: (§1)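 SYBR Green fluorescence of parasite DNA, read after lysis and overnight dark incubation, measured growth over 72 h in erythrocyte culture at 0.3% parasitemia and 2.5% hematocrit. Data normalised to DMSO and 0.29 uM artemisinin, with plate-drift correction.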

CP265 = tested on: CP265
Summary of the method: as §1

CP266 = tested on: CP266
Summary of the method: as §1

CP268 = tested on: CP268
Summary of the method: as §1

CP269 = tested on: CP269
Summary of the method: as §1

CP286 = tested on: CP286
Summary of the method: as §1

CP291 = tested on: CP291
Summary of the method: as §1

CP297 = tested on: CP297
Summary of the method: as §1

CP305 = tested on: CP305
Summary of the method: as §1

CP315 = tested on: CP315
Summary of the method: as §1

CP325 = tested on: CP325
Summary of the method: as §1

CP335 = tested on: CP335
Summary of the method: as §1

DFO2036 = tested on: DFO2036
Summary of the method: as §1

DIV14 = tested on: DIV14
Summary of the method: as §1

DIV17 = tested on: DIV17
Summary of the method: as §1

DIV30 = tested on: DIV30
Summary of the method: as §1

Dd2 = tested on: Dd2
Summary of the method: as §1

ECU = tested on: ECU
Summary of the method: as §1

FAB9 = tested on: FAB9
Summary of the method: as §1

GB4 = tested on: GB4
Summary of the method: as §1

HB3 = tested on: HB3
Summary of the method: as §1

ICS = tested on: ICS
Summary of the method: as §1

JCK = tested on: JCK
Summary of the method: as §1

N140 = tested on: N140
Summary of the method: as §1

P93_24 = tested on: P93_24
Summary of the method: as §1

P94_40 = tested on: P94_40
Summary of the method: as §1

PAD = tested on: PAD
Summary of the method: as §1

PC15 = tested on: PC15
Summary of the method: as §1

PC26 = tested on: PC26
Summary of the method: as §1

PC49 = tested on: PC49
Summary of the method: as §1

SC27B = tested on: SC27B
Summary of the method: as §1

TAB109 = tested on: TAB109
Summary of the method: as §1

TAB113 = tested on: TAB113
Summary of the method: as §1

TAB165 = tested on: TAB165
Summary of the method: as §1

W2 = tested on: W2
Summary of the method: as §1

Measured: Potency
Potency means the concentration at half of the fitted maximal effect.

CC[C@]1([C@H]2O[C@@H]([C@@H]3O[C@](O)(CO)[C@@H](C)C[C@H]3C)C[C@H]2C)CC[C@@H]([C@]2(C)CC[C@@]3(C[C@@H](O)[C@@H](C)[C@@H]([C@H](C)[C@H](OC)[C@H](C)C(=O)O)O3)O2)O1
active: CP262 0.0269 µM | CP265 0.0316 µM | CP266 0.0536 µM | CP268 0.0379 µM | CP269 0.0338 µM | CP286 0.0224 µM | CP291 0.019 µM | CP297 0.0338 µM | CP305 0.0338 µM | CP315 0.0338 µM | CP325 0.0301 µM | CP335 0.019 µM | DFO2036 0.0355 µM | DIV14 0.0338 µM | DIV17 0.0269 µM | DIV30 0.0379 µM | Dd2 0.0398 µM | ECU 0.0501 µM | FAB9 0.0708 µM | GB4 0.0269 µM | HB3 0.0447 µM | ICS 0.02 µM | JCK 0.0708 µM | N140 0.0398 µM | P93_24 0.0447 µM | P94_40 0.0251 µM | PAD 0.0631 µM | PC15 0.0562 µM | PC26 0.0239 µM | PC49 0.0708 µM | SC27B 0.0501 µM | TAB109 0.0316 µM | TAB113 0.0501 µM | TAB165 0.112 µM | W2 0.019 µM
